In the library only some 1.3% were active in any assay of this set; here they are far more common.
Akt phos inh – inhibitors of Akt phosphorylation | Neuro2A IGF-stimulated pAkt S473 HTRF, 20 min; hits give low values | activity change, % for hits at 50 µM | hit rate 0.32% among 360,000 | AID 651550; in the data active means activity change below about -80%; inconclusive means mostly about -51% to -80%; further: on the % scale 0 is the no-effect control and ±100 the full control effect
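Single-point screen (50 µM final compound) in Neuro2A cells stimulated 20 min with 6 nM IGF at 37 deg C. After lysis, Ser473-phosphorylated Akt read by HTRF (ex 330 nm, em 615/665 nm) as the 665/615 ratio.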
RXFP1 antag – RXFP1 (human) relaxin receptor antagonism; Q9HBX9; HEK293-RXFP1, relaxin-stimulated cAMP HTRF, 30 min; hits give low values; activity change, negative = inhibition, % at 57.5 µM; hit rate 0.59% among 350,000;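 active means activity change of -60% or lower, but not beyond a set lower limit; inconclusive means change between -60% and -40%, or beyond the set limit; inactive means change above -40%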; further: on the % scale 0 is the no-effect control and ±100 the full control effect
Target sequence (Q9HBX9 whole entry, looked up): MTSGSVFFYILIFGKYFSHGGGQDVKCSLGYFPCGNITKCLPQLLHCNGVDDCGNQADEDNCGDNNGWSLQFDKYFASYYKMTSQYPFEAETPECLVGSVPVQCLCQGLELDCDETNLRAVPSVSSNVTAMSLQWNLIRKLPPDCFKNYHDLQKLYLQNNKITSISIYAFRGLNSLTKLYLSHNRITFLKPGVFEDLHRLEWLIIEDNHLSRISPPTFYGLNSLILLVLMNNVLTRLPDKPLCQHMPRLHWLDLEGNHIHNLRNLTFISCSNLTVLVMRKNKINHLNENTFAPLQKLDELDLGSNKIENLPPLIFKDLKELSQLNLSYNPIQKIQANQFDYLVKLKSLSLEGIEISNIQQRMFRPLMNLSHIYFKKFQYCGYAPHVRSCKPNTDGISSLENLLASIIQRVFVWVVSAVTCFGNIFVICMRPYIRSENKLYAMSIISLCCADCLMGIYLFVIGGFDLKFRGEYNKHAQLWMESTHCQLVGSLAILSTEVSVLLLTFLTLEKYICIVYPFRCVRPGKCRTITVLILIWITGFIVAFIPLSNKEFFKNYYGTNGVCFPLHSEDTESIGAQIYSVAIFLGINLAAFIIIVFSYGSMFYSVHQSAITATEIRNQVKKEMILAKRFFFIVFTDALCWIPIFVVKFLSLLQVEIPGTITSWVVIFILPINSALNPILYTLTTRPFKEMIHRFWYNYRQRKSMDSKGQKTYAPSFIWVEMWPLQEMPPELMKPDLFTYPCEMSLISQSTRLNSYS
gsp antagonist – antagonizes gsp, the McCune-Albright syndrome mutation | gsp-mutant cells, cAMP HTRF, 30 min | hit rate 0.4% among 340,000 | Potency, µM (doses to about 76.9 µM), for inactives: at the highest dose activity change, negative = inhibition, most hits filed as inhibitors | AID 624288; calls by dose curve; cell line not stated here;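 further: intracellular cAMP measured with PDE inhibitor Ro 20-1724 present during compound exposure; potency means the concentration at half of the fitted maximal effect; on the % scale 0 is the no-effect control and ±100 the full control effect; nearly all actives have a fitted effect of over 65% in size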
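G418-selected cells were plated in DMEM/10% FBS for 16-24 h at 37C, then treated with compounds plus the PDE inhibitor […] (300 uM solution added) for 30 min at 37C. Intracellular cAMP was measured by HTRF after 30 min lysis at room temperature.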
gsp agonist – agonists of gsp mutant (McCune-Albright syndrome). gsp mutant cells, cAMP HTRF, 30 min. AID 624287. Potency, µM (series often up to 76.9 µM), without a hit: at the top dose activation (cAMP increase), actives largely listed as activators. hit rate 0.13% among 340,000; active means well fitted activation curve with a large enough effect; inconclusive means small, poorly fitted or top-dose-only effect, or another doubt; inactive means no such curve, though single readings can be large or run the other way; cell line not stated here;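 further: phosphodiesterase inhibitor Ro 20-1724 added with compounds to block cAMP breakdown; potency means the concentration at half of the fitted maximal effect; nearly all actives have a fitted effect of over 60% in size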
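Cells in DMEM/10% FBS with G418 were pretreated with compounds in DMSO plus […] (300 uM stock) for 30 min at 37C. cAMP was measured by HTRF (cAMP-d2 plus anti-cAMP antibody-K) after 30 min at room temperature.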
RXFP1 agonist – RXFP1 (human) receptor agonism; Q9HBX9; HEK293T-RXFP1 cAMP TR-FRET, 30 min; response scale: percent of porcine relaxin response, buffer zero; Potency, µM (titrated, usually from 57.5 µM), inactives show top-dose activation, hits mostly activators; hit rate 0.3% among 370,000; AID 2676; active means well fitted activation curve with a large enough effect; inconclusive means small, poorly fitted or top-dose-only effect; further: potency means the concentration at half of the fitted maximal effect; on the % scale 0 is the no-effect control and ±100 the full control effect; nearly all actives have a fitted effect of over 60% in size
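Agonist response is measured as cAMP accumulation in an RXFP1-transfected HEK293T line under PDE4 inhibition. Values are scaled between buffer-only and 29 nM porcine relaxin, and EC50s come from standard Hill equation fits.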
Starred values were filed as active, the others as inactive; i = inactive; ? = inconclusive; . = no result given; ! = not active in a repeat; [ ] = dose if it differs, or a comment.

SMILES	Akt phos inh	RXFP1 antag	gsp antagonist	gsp agonist	RXFP1 agonist
O=c1oc2cc(O)c(Cl)cc2c2ccccc12	i	43	-2%	2.2µM*	11µM*
Cc1cc(C(=O)OCC(=O)c2ccc(Br)s2)no1	i	4	26%	35µM*	?
O=C(NNC(=S)NC1CCCCC1)c1sc2ccccc2c1Cl	i	-8	?	22%	0%
CC[n+]1c(/C=C/c2ccc(N(C)C)cc2)ccc2ccccc21	i	-91*	?	20%	3%
C=CCn1c(N)c(C(=O)N2CCOCC2)sc1=S	i	-8	6%	21%	1%
CCN(Cc1nc(-c2ccc(OC)c(OC)c2)no1)S(=O)(=O)c1ccc(OC)cc1	.	-7	.	.	-2%
O=C(COc1ncnc2scc(-c3ccccc3)c12)NCCN1C(=O)CSC1=O	.	.	.	.	11µM*
O=C(Nc1cc(C(F)(F)F)ccc1Cl)c1cnn(-c2ccccc2)c1-n1cccc1	.	-26	.	.	2%
Fc1ccccc1N=C1NN=C(c2ccccc2)CS1	i	-17	-10%	-9%[15.4 µM]	1%
Clc1ccc(-c2nc(-c3cc4cc(Cl)ccc4o3)cs2)cc1	i	9	28µM*	-8%	0%
CCCCNC(=O)Cc1coc2ccc3ccccc3c12	-110%*	-1	-19%	-24%	1%
CC(=O)c1c(C)oc2ccc(N(C(=O)Oc3ccccc3)S(=O)(=O)c3ccc(C(C)(C)C)cc3)cc12	.	.	.	.	-1%
Cc1cc(C)c(Cn2c3ccccc3c3cnn(CC(=O)N4CCCCCC4)c(=O)c32)c(C)c1	.	-9	.	.	0%
COc1cc(OC)nc(O[C@H](C(=O)O)C(OC)(c2ccccc2)c2ccccc2)n1	.	-21	.	.	.
CCc1nnc(NC(=O)c2nc(S(=O)(=O)Cc3ccc(C)cc3)ncc2Cl)s1	i	-25	28µM*	-8%[15.4 µM]	0%
CC(C)[C@H](NC(=O)c1ccccc1)C(=O)OCC(=O)/C=C1/N(C)c2ccccc2C1(C)C	i	-21	35µM*	-16%	0%
O=C(N/N=C/c1cccc(O)c1)c1cc(-c2ccc3c(c2)OCO3)n[nH]1	i	-69*	-34%	-42%	0%
O=C(CSc1nnc(-c2ccco2)c(-c2ccco2)n1)c1ccccc1	i	-97*	-28%	1%	27%
CCS(=O)(=O)c1ncc(Cl)c(C(=O)N(Cc2ccccc2)Cc2ccco2)n1	.	?	.	.	0%
CN1CCN(CC(=O)O)CC1	i	8	13%	20µM*	0%
COc1ccc2ccccc2c1/C=N/NC(=O)c1ccc([N+](=O)[O-])cc1	i	-20	13%	-5%[15.4 µM]	0%
C=CCn1c(=O)[nH]c2cc(C(=O)N3CCN(c4ccc(C(C)=O)cc4)CC3)ccc2c1=O	i	24	-23%	-21%	3%
c1ccc(Nc2nnc(SCc3cccc4ccccc34)s2)cc1	-114%*	-2	-13%	-38%	1%
COc1ccc(OC)c(NC(=O)N2CC(C)Oc3ccc(C)cc32)c1 (stereo not given)	.	?	.	.	-1%
Cc1ccc(C(=O)CC(=O)c2ccccc2C)c(O)c1	i	-25	14%	6%[15.4 µM]	0%
SMILES	Akt phos inh	RXFP1 antag	gsp antagonist	gsp agonist	RXFP1 agonist
COc1ccc(C2=NS(=O)(=O)N(C)C(C(=O)Nc3ccc(C(C)=O)cc3)=C2)cc1OC	i	-22	32µM*	35%	4%
COc1ccc(CCn2c(O)cc3nn(-c4nc5ccccc5s4)c(=O)c-3c2C)cc1	i	-70*	7%	-11%[15.4 µM]	0%
COc1ccc2[nH]cc(CCNC(=O)Nc3cc(C)cc(C)c3)c2c1	.	-14	.	.	2%
COc1cc(C(=O)Nc2cccc(OCc3cc(=O)n4c(C)csc4n3)c2)cc(OC)c1OC	.	.	.	.	10%
CN(C)CCNc1ccc2ncn3c4ccc(O)cc4c(=O)c1c23	i	-4	?	14µM*	.
Cc1cc(/C=N/n2cnnc2)c(C)n1-c1ccc(OCc2ccc(F)cc2)cc1	i	-68*	2%	4%	0%
COc1ccc(-c2noc(-c3ccccc3C(=O)NCc3ccco3)n2)cc1OC	i	-15	-18%	3%	0%
Cc1cc2nc(-c3ccc(SCc4ccc(C(=O)O)cc4)nc3)[nH]c2cc1C	i	-98*	-7%	-18%[15.4 µM]	4%
